{"source": "PubChem BioAssay (NCATS)", "key": {"[1]": {"assay": "Cytotoxicity counterscreen for inhibitors of SARS-CoV-2 cell entry (AID 1645845); note: nearly all actives have a fitted effect of over 50% in size; note: potency is the fitted concentration of half-maximal effect", "method_in_brief": "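48 h compound treatment (after 1 h preincubation), HEK293-ACE2 cells, 37 C/5% CO2; ATP luminescence endpoint; normalized to cell wells and media blanks.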"}, "[2]": {"assay": "Primary qHTS to identify inhibitors of SARS-CoV-2 cell entry (AID 1645846); note: nearly all actives have a fitted effect of over 45% in size", "settings": "activity change, negative = inhibition: at 57.1 µM (top of the series) unless noted", "method_in_brief": "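Inhibition of spike-mediated entry was scored in human ACE2-transfected Expi293F cells. Particles were MLV-pseudotyped with Wuhan-Hu-1 S carrying a 19-aa C-terminal deletion; signal was luciferase after two days, scaled between spike PP and fusion-protein-free PP.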"}}, "note": "Inconclusive results are not listed. Where a call stands in place of a potency, no number is given. Calls of active or inactive are those of the source. Calls come from the whole dose curve.", "data": [{"smiles": "CCn1cc(C(=O)O)c(=O)c2cc(F)c(N3CCN(C)CC3)cc21", "values": [{"measurement": "Potency", "setting": "[1]", "result": "inactive"}]}, {"smiles": "COc1cc(N)c(Cl)cc1C(=O)NC1CCN(CCCOc2ccc(F)cc2)CC1OC", "note": "(stereo not given)", "values": [{"measurement": "Potency", "setting": "[1]", "result": "inactive"}]}, {"smiles": "CN(C)CCOc1ccccc1Cc1ccccc1", "values": [{"measurement": "Potency", "setting": "[1]", "result": "inactive"}]}, {"smiles": "CC(=O)Oc1ccc(C(=C2CCCCC2)c2ccc(OC(C)=O)cc2)cc1", "values": [{"measurement": "Potency", "setting": "[1]", "result": "inactive"}]}, {"smiles": "Oc1cccc(-c2c3nc(c(-c4cccc(O)c4)c4ccc([nH]4)c(-c4cccc(O)c4)c4nc(c(-c5cccc(O)c5)c5ccc2[nH]5)CC4)C=C3)c1", "values": [{"measurement": "Potency", "setting": "[1]", "result": "inactive"}]}, {"smiles": "O=C(Nc1ccc([N+](=O)[O-])cc1)Nc1ccc([N+](=O)[O-])cc1", "values": [{"measurement": "Potency", "setting": "[1]", "result": "inactive"}]}, {"smiles": "O=C(O)C(=O)Nc1cccc(-c2nn[nH]n2)c1", "values": [{"measurement": "Potency", "setting": "[1]", "result": "inactive"}]}, {"smiles": "CC(C)(C)c1ccc(C(=O)CCCN2CCC(OC(c3ccccc3)c3ccccc3)CC2)cc1", "values": [{"measurement": "Potency", "setting": "[1]", "result": "inactive"}]}, {"smiles": "Nc1c(CC(=O)O)cccc1C(=O)c1ccc(Br)cc1", "values": [{"measurement": "Potency", "setting": "[1]", "result": "inactive"}]}, {"smiles": "CCCCC/C=C\\C/C=C\\CCCCCCCC(=O)NC(C)c1ccccc1", "note": "(stereo not given)", "values": [{"measurement": "Potency", "setting": "[1]", "result": "inactive"}]}, {"smiles": "CCN(CC)CCOC(=O)C1(c2ccccc2)CCCC1", "values": [{"measurement": "Potency", "setting": "[1]", "result": "inactive"}]}, {"smiles": "NS(=O)(=O)c1cc2c(cc1Cl)NC(C1CC3C=CC1C3)NS2(=O)=O", "note": "(stereo not given)", "values": [{"measurement": "Potency", "setting": "[1]", "result": "inactive"}]}, {"smiles": "CNC1CCCN(c2c(F)cc3c(=O)c(C(=O)O)cn(C4CC4)c3c2OC)C1", "note": "(stereo not given)", "values": [{"measurement": "Potency", "setting": "[1]", "result": "inactive"}]}, {"smiles": "COc1cc(N)c(Cl)cc1C(=O)NC1CCN(Cc2ccccc2)CC1", "values": [{"measurement": "Potency", "setting": "[1]", "result": "inactive"}]}, {"smiles": "N[C@H](Cc1c[nH]c2ccccc12)C(=O)O", "values": [{"measurement": "Potency", "setting": "[1]", "result": "inactive"}]}, {"smiles": "C[C@@H]1C[C@H]2[C@@H]3CCC4=CC(=O)C=C[C@]4(C)[C@@]3(F)[C@@H](O)C[C@]2(C)[C@H]1C(=O)CO", "values": [{"measurement": "Potency", "setting": "[1]", "result": "inactive"}]}, {"smiles": "CCCN(CCC)C(=O)C(CCC(=O)O)NC(=O)c1ccccc1", "note": "(stereo not given)", "values": [{"measurement": "Potency", "setting": "[1]", "result": "inactive"}]}, {"smiles": "CCN(CC)CCOCCOC(=O)C1(c2ccccc2)CCCC1", "values": [{"measurement": "Potency", "setting": "[1]", "result": "inactive"}]}, {"smiles": "O=C(O)c1ccccc1Nc1cc(Cl)ccc1C(=O)O", "values": [{"measurement": "Potency", "setting": "[1]", "result": "inactive"}]}, {"smiles": "C#C[C@]1(OC(C)=O)CC[C@H]2[C@@H]3CCC4=C[C@@H](OC(C)=O)CC[C@@H]4[C@H]3CC[C@@]21C", "values": [{"measurement": "Potency", "setting": "[1]", "result": "inactive"}]}, {"smiles": "Cc1cccc(CN2CCN(C(c3ccccc3)c3ccc(Cl)cc3)CC2)c1", "note": "(stereo not given)", "values": [{"measurement": "Potency", "setting": "[1]", "result": "inactive"}]}, {"smiles": "Cc1ccc2nc(N)[nH]c(=O)c2c1Sc1ccncc1", "values": [{"measurement": "Potency", "setting": "[1]", "result": "inactive"}]}, {"smiles": "CCO[C@@H]1O[C@H](C(COCc2ccccc2)OCc2ccccc2)[C@H](OCc2ccccc2)[C@H]1O", "note": "(stereo not given in full)", "values": [{"measurement": "Potency", "setting": "[1]", "result": "inactive"}]}, {"smiles": "CCC(=O)c1ccc2c(c1)N(CCCN(C)C)c1ccccc1S2", "values": [{"measurement": "Potency", "setting": "[1]", "result": "inactive"}]}, {"smiles": "CC(=O)Nc1ccc(S(=O)(=O)Nc2ccc([N+](=O)[O-])cc2)cc1", "values": [{"measurement": "Potency", "setting": "[1]", "result": "inactive"}]}, {"smiles": "Nc1ccn([C@H]2CC[C@@H](CO)O2)c(=O)n1", "values": [{"measurement": "Potency", "setting": "[1]", "result": "inactive"}]}, {"smiles": "Cc1cccc(N(C)C(=S)Oc2ccc3c(c2)C2CCC3C2)c1", "note": "(stereo not given)", "values": [{"measurement": "Potency", "setting": "[1]", "result": "inactive"}]}, {"smiles": "CCOC(CN1CCN(CC(C)C(=O)c2ccccc2)CC1)c1ccccc1", "note": "(stereo not given)", "values": [{"measurement": "Potency", "setting": "[1]", "result": "inactive"}]}, {"smiles": "CCN(CCCc1ccccc1)CCCc1ccccc1", "values": [{"measurement": "Potency", "setting": "[1]", "result": "inactive"}]}, {"smiles": "COc1ccc(CCN(C)CCCC(C#N)(c2cc(OC)c(OC)c(OC)c2)C(C)C)cc1OC", "note": "(stereo not given)", "values": [{"measurement": "Potency", "setting": "[1]", "result": "inactive"}]}, {"smiles": "CC(=O)N(CC(=O)N(C)C)c1ccccc1", "values": [{"measurement": "Potency", "setting": "[1]", "result": "inactive"}]}, {"smiles": "C=C1c2cccc(O)c2C(O)=C2C(=O)[C@]3(O)C(O)=C(C(N)=O)C(=O)[C@@H](N(C)C)[C@@H]3[C@@H](O)[C@H]12", "values": [{"measurement": "Potency", "setting": "[1]", "result": "inactive"}]}, {"smiles": "CC(=O)c1ccc2c(c1)N(CCCN(C)C)c1ccccc1S2", "values": [{"measurement": "Potency", "setting": "[1]", "result": "inactive"}]}, {"smiles": "OC[C@@H](O)[C@H](O)[C@H](O)[C@@H](O)CO", "values": [{"measurement": "Potency", "setting": "[1]", "result": "inactive"}]}, {"smiles": "CCCCCCCCCCCCCCCC[n+]1ccccc1", "values": [{"measurement": "Potency", "setting": "[1]", "result": "11.2 µM (active)"}]}, {"smiles": "O=Cc1ccccc1C=O", "values": [{"measurement": "Potency", "setting": "[1]", "result": "inactive"}, {"measurement": "activity change, negative = inhibition", "setting": "[2]", "result": -7.57, "unit": "%"}]}, {"smiles": "Nc1ccn(C2CO[C@H](CO)O2)c(=O)n1", "note": "(stereo not given in full)", "values": [{"measurement": "Potency", "setting": "[1]", "result": "inactive"}, {"measurement": "Potency", "setting": "[2]", "result": "inactive"}]}, {"smiles": "COc1ccc(-c2cc(C(F)F)nn2-c2ccc(S(N)(=O)=O)cc2)cc1F", "values": [{"measurement": "Potency", "setting": "[1]", "result": "inactive"}, {"measurement": "activity change, negative = inhibition", "setting": "[2]", "result": 1.11, "unit": "%"}]}, {"smiles": "COc1ccc2c(c1)C(=O)N(CCc1ccc(S(=O)(=O)NC(=O)NC3CCCCC3)cc1)C(=O)C2(C)C", "values": [{"measurement": "Potency", "setting": "[1]", "result": "inactive"}, {"measurement": "Potency", "setting": "[2]", "result": "inactive"}]}, {"smiles": "C1CCN2C[C@@H]3C[C@@H](CN4CCCC[C@@H]34)[C@H]2C1", "values": [{"measurement": "Potency", "setting": "[1]", "result": "inactive"}, {"measurement": "activity change, negative = inhibition", "setting": "[2]", "result": -16.5, "unit": "%"}]}, {"smiles": "CC(=O)OCC(=O)Nc1cc(C#N)cc(NC(=O)COC(C)=O)c1Cl", "values": [{"measurement": "Potency", "setting": "[1]", "result": "inactive"}, {"measurement": "Potency", "setting": "[2]", "result": "inactive"}]}, {"smiles": "C[C@@H]1C[C@H]2[C@@H]3CCC4=CC(=O)C=C[C@]4(C)[C@@]3(F)[C@@H](O)C[C@]2(C)[C@@]1(O)C(=O)COC(=O)c1ccncc1", "values": [{"measurement": "Potency", "setting": "[1]", "result": "inactive"}, {"measurement": "Potency", "setting": "[2]", "result": "inactive"}]}, {"smiles": "CCC1NC(=O)c2cc(S(N)(=O)=O)c(Cl)cc2N1", "note": "(stereo not given)", "values": [{"measurement": "Potency", "setting": "[1]", "result": "inactive"}, {"measurement": "activity change, negative = inhibition", "setting": "[2]", "result": -25.9, "unit": "%"}]}, {"smiles": "CCOC(=O)OCC/C(SC(=O)OCC)=C(\\C)N(C=O)Cc1cnc(C)nc1N", "values": [{"measurement": "Potency", "setting": "[1]", "result": "inactive"}, {"measurement": "Potency", "setting": "[2]", "result": "inactive"}]}, {"smiles": "O=C1c2ccccc2C(=O)C1c1ccccc1", "values": [{"measurement": "Potency", "setting": "[1]", "result": "inactive"}, {"measurement": "Potency", "setting": "[2]", "result": "inactive"}]}]}
